Laboratory results as given in article PMC7862700, “An all-to-all approach to the identification of sequence-specific readers for epigenetic DNA modifications on cytosine”.

How the values were obtained:
Experiment in all cases: DAPPL (digital affinity profiling via proximity ligation, sequencing); 10 mM Tris-HCl pH 7.5, 50 mM NaCl, 1 mM DTT, 4% glycerol, room temperature, 30 min; GST-TFs on glutathione beads, 16-mer random dsDNA library, 0.1% formaldehyde crosslink after washing; high values mean tight binding
FEV = biological target: T1, FEV (Homo sapiens, UniProt Q99581 1-238); settings: protein: recombinant; tags: N-terminal GST; dsDNA, one strand shown
T1 sequence: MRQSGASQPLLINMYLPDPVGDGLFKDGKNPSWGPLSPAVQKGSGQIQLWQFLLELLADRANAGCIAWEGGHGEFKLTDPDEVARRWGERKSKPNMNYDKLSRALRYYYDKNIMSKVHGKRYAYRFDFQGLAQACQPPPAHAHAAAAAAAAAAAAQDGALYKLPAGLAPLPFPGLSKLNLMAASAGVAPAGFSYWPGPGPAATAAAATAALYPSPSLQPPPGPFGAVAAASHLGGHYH
Procedure, shortened: (§1)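 Binding signal is defined as a hexamer's read frequency for one factor over its frequency for the tag-only sample. To obtain reads, GST-fused human transcription factors were expressed in yeast, captured on glutathione beads, barcoded with DNA and pooled with that sample. Pools met 200 nmole of a 16-mer random double-stranded DNA library in Tris/NaCl/DTT/glycerol buffer for 30 min at room temperature before washing, 0.1% formaldehyde crosslinking, proximity ligation (BsaI/T4 ligase, 1 h, 37 °C), PCR and Illumina NextSeq500 sequencing.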

ETV5 = ETV5 (Homo sapiens, UniProt P41161 1-510); settings: protein: recombinant; tags: N-terminal GST; dsDNA, one strand shown
Sequence of ETV5 (P41161 whole entry): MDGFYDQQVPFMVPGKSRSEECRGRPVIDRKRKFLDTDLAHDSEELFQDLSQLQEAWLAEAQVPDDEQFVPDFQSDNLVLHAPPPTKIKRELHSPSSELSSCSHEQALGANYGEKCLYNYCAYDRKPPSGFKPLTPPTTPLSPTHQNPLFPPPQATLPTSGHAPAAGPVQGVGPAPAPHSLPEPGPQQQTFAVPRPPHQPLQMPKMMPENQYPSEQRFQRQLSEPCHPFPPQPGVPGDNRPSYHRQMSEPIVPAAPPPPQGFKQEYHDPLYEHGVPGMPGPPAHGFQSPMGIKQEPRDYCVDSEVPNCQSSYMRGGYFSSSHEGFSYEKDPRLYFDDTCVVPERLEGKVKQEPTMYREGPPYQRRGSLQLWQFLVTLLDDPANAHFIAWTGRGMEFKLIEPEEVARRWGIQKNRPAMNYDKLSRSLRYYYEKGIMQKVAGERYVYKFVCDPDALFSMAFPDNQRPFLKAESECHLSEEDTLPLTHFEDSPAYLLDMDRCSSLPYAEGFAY
Procedure, shortened: as §1

HSF1 = HSF1 (Homo sapiens, UniProt Q00613 1-529); settings: protein: recombinant; tags: N-terminal GST; chain copies: 3; dsDNA, one strand shown
Sequence of HSF1 (Q00613 whole entry): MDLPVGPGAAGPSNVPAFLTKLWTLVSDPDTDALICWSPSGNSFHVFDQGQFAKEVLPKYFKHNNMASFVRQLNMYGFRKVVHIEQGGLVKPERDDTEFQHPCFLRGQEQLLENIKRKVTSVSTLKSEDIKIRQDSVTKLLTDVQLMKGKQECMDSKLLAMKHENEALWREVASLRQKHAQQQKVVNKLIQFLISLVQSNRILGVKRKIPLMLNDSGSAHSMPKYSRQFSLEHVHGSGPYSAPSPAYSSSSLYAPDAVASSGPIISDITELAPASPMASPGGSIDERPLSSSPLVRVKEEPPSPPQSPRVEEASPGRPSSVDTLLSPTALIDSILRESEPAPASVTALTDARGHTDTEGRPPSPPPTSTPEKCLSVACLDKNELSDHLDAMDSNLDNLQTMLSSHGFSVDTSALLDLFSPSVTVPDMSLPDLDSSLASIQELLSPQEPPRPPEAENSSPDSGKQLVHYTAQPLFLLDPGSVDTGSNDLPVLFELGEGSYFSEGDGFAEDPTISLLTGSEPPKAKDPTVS
Procedure, shortened: as §1

SPIC = biological target: T2, SPIC (Homo sapiens, UniProt Q8N5J4 1-248); settings: protein: recombinant; tags: N-terminal GST; dsDNA, one strand shown
T2 sequence: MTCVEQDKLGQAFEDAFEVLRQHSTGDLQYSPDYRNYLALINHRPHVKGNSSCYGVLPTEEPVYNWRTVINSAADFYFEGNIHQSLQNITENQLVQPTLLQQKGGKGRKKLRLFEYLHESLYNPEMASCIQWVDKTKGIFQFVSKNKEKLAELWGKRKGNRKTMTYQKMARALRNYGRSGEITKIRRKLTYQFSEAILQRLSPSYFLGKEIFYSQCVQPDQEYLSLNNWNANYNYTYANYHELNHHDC
Procedure, shortened: as §1

ELF4 = ELF4 (Homo sapiens, UniProt Q99607 1-663); settings: protein: recombinant; tags: N-terminal GST; dsDNA, one strand shown
Sequence of ELF4 (Q99607 whole entry): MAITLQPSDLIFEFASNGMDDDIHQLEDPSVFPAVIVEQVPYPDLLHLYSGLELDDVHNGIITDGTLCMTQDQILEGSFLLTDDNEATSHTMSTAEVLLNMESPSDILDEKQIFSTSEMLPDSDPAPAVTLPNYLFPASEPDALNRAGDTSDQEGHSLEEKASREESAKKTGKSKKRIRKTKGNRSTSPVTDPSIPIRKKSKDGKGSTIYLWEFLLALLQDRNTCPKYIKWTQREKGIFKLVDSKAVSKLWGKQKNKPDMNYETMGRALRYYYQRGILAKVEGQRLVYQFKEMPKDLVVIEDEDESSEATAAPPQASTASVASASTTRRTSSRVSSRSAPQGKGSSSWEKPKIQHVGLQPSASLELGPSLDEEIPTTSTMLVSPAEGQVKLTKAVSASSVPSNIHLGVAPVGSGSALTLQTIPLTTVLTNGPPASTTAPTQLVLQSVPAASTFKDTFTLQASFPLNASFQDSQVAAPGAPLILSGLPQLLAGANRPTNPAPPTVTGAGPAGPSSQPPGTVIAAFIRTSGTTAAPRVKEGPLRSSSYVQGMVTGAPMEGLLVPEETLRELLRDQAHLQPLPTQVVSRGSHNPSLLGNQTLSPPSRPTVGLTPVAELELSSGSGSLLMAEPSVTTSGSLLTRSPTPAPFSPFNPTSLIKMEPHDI
Procedure, shortened: as §1

ELK4 = biological target: T3, ELK4 (Homo sapiens, UniProt P28324-2 1-405); settings: protein: recombinant; tags: N-terminal GST; dsDNA, one strand shown
T3 sequence: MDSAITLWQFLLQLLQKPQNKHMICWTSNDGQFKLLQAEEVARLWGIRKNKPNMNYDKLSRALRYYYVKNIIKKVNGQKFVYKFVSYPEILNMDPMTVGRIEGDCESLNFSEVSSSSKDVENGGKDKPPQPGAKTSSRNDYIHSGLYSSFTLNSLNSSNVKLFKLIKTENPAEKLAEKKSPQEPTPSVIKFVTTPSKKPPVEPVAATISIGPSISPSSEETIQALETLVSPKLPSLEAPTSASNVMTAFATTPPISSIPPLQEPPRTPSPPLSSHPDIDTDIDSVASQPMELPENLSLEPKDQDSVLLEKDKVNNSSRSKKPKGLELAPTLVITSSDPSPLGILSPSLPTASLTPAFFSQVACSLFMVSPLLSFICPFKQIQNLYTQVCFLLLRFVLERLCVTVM
Procedure, shortened: as §1

ETV2 = biological target: T4, ETV2 (Homo sapiens, UniProt O00321 1-342); settings: protein: recombinant; tags: N-terminal GST; dsDNA, one strand shown
T4 sequence: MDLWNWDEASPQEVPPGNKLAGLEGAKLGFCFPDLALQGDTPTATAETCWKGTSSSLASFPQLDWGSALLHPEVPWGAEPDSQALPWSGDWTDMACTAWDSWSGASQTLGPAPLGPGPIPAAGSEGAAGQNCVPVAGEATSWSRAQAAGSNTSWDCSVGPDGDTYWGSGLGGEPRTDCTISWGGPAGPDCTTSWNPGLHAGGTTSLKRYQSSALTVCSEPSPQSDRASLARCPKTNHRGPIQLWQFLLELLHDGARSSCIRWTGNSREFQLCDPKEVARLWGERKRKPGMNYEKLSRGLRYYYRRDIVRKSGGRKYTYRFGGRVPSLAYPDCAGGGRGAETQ
Procedure, shortened: as §1

ELF3 = biological target: T5, ELF3 (Homo sapiens, UniProt P78545 1-371); settings: protein: recombinant; tags: N-terminal GST; dsDNA, one strand shown
T5 sequence: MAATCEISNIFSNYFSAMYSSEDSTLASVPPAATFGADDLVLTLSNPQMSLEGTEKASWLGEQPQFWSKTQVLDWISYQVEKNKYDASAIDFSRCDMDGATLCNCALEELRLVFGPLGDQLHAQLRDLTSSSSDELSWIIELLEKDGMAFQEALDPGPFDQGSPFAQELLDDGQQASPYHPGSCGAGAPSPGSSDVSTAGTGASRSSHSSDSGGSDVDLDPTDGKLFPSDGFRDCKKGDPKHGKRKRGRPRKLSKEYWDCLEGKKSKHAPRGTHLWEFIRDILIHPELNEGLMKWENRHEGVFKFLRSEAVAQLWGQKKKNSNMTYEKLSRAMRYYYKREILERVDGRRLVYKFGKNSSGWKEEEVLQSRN
Procedure, shortened: as §1

CRX = CRX (Homo sapiens, UniProt O43186 1-299); settings: protein: recombinant; tags: N-terminal GST; dsDNA, one strand shown
Sequence of CRX (O43186 whole entry): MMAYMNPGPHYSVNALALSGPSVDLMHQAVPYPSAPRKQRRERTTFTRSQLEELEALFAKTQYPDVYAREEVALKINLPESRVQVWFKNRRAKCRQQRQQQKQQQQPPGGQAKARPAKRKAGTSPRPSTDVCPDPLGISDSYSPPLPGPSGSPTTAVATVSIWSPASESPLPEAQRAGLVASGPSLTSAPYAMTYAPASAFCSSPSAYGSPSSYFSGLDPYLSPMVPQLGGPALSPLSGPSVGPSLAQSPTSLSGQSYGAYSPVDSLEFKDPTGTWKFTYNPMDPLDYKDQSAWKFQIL
Procedure, shortened: as §1

ETV1 = ETV1 (Homo sapiens, UniProt P50549 1-477); settings: protein: recombinant; tags: N-terminal GST; dsDNA, one strand shown
Sequence of ETV1 (P50549 whole entry): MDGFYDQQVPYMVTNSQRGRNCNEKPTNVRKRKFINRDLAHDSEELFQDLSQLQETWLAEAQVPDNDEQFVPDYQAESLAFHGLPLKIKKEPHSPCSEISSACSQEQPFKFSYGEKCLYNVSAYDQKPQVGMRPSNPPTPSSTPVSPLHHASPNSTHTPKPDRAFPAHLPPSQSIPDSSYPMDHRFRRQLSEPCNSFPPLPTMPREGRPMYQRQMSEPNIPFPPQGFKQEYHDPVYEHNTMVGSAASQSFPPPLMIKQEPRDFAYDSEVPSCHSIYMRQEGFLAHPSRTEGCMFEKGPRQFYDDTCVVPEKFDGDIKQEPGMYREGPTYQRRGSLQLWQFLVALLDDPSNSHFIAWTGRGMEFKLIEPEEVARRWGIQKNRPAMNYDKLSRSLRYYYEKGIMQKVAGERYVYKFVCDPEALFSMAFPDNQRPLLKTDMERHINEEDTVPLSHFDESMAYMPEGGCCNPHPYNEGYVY
Procedure, shortened: as §1

ERF = biological target: T6, ERF (Homo sapiens, UniProt P50548 1-548); settings: protein: recombinant; tags: N-terminal GST; dsDNA, one strand shown
T6 sequence: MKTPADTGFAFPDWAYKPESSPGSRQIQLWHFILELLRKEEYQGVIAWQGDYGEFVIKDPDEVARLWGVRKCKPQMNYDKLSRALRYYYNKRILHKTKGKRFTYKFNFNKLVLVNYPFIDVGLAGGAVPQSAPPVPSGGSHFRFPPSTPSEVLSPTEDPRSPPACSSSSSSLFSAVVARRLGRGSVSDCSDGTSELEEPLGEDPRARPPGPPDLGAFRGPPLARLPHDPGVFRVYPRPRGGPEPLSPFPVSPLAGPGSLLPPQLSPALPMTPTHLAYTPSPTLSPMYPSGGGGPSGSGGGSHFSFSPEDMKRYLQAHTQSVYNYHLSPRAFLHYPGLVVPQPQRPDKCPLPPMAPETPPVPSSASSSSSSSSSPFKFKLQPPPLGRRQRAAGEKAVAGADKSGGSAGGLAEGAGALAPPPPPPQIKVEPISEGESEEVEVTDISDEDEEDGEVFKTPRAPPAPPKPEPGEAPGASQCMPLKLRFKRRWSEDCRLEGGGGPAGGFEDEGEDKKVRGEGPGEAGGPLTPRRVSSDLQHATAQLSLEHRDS
Procedure, shortened: as §1

ETV3L = biological target: T7, ETV3L (Homo sapiens, UniProt Q6ZN32 1-361); settings: protein: recombinant; tags: N-terminal GST; dsDNA, one strand shown
T7 sequence: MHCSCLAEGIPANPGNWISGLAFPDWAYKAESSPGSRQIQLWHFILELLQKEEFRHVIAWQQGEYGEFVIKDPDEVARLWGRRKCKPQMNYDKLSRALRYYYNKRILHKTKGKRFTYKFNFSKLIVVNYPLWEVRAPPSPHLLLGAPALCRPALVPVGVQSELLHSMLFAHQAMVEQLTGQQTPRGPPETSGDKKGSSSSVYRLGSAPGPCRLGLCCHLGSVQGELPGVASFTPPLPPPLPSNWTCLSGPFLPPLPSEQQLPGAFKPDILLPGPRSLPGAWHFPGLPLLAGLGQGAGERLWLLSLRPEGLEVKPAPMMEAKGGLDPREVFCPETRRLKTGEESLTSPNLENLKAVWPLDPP
Procedure, shortened: as §1

ETS2 = biological target: T8, ETS2 (Homo sapiens, UniProt P15036 1-469); settings: protein: recombinant; tags: N-terminal GST; dsDNA, one strand shown
T8 sequence: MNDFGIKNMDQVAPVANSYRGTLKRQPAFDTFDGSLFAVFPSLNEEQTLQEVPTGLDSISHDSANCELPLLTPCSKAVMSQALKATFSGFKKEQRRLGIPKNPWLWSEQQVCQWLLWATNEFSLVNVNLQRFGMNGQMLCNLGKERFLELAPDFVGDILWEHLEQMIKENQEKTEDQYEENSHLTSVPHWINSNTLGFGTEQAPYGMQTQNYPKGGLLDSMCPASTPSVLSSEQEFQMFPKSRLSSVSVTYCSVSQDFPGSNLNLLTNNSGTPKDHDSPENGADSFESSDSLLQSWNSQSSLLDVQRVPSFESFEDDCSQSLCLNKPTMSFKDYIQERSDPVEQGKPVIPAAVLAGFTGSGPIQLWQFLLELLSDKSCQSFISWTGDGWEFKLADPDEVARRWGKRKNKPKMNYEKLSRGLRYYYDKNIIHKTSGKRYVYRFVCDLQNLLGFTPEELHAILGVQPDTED
Procedure, shortened: as §1

SPDEF = biological target: T9, SPDEF (Homo sapiens, UniProt O95238 1-335); settings: protein: recombinant; tags: N-terminal GST; dsDNA, one strand shown
T9 sequence: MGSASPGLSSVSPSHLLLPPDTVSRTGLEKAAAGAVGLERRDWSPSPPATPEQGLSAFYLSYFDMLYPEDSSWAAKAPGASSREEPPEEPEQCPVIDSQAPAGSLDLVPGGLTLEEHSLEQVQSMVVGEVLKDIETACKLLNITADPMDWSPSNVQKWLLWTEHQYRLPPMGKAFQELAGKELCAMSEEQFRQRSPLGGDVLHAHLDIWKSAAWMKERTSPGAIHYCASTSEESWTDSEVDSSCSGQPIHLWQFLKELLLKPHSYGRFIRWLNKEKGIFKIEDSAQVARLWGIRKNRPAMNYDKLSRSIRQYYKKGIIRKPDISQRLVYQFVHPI
Procedure, shortened: as §1

ETV7 = biological target: T10, ETV7 (Homo sapiens, UniProt Q9Y603 1-341); settings: protein: recombinant; tags: N-terminal GST; dsDNA, one strand shown
T10 sequence: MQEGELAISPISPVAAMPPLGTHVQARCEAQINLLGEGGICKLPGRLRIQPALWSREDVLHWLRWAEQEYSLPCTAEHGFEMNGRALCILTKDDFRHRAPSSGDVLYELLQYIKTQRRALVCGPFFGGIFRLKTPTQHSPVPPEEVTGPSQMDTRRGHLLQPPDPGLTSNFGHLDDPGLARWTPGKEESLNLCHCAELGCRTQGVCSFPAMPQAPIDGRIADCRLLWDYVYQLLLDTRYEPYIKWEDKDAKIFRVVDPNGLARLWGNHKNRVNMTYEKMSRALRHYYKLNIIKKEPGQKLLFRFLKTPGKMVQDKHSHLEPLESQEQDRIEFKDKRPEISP
Procedure, shortened: as §1

ELF5 = biological target: T11, ELF5 (Homo sapiens, UniProt Q9UKW6-2 1-255); settings: protein: recombinant; tags: N-terminal GST; dsDNA, one strand shown
T11 sequence: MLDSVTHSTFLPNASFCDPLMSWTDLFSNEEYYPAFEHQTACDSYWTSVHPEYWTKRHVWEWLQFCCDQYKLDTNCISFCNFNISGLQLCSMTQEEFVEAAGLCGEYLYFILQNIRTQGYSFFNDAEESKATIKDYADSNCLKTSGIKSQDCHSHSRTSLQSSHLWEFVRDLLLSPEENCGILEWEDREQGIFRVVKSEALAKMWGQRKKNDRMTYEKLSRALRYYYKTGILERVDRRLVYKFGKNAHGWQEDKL
Procedure, shortened: as §1

ETV3 = biological target: T12, ETV3 (Homo sapiens, UniProt P41162-2 1-143); settings: protein: recombinant; tags: N-terminal GST; dsDNA, one strand shown
T12 sequence: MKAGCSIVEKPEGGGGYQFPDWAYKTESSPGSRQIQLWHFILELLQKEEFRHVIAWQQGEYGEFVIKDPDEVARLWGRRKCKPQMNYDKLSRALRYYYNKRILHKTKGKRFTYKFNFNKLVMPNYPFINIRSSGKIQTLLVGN
Procedure, shortened: as §1

ETV6 = ETV6 (Homo sapiens, UniProt P41212 1-452); settings: protein: recombinant; tags: N-terminal GST; dsDNA, one strand shown
Sequence of ETV6 (P41212 whole entry): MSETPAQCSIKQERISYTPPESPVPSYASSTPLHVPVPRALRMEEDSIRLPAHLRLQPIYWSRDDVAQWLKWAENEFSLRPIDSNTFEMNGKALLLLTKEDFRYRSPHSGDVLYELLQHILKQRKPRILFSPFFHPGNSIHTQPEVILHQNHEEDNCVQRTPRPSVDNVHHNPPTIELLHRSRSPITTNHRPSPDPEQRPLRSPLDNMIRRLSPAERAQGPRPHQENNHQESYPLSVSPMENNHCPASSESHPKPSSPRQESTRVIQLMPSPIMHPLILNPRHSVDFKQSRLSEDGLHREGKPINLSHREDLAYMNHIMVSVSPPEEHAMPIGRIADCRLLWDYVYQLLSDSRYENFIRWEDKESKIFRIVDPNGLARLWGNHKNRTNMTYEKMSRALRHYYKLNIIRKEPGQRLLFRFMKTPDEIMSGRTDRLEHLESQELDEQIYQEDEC
Procedure, shortened: as §1

Question: ATCTGC was tested. Which binding signal (FEV) did it give?
Answer: 1.41 fold enrichment (6-mer frequency, TF over GST control)

Question: What about the binding signal (ETV5) of the same sequence?
Answer: 1.46 fold enrichment (6-mer frequency, TF over GST control)

Question: And the binding signal (HSF1)?
Answer: 1.44 fold enrichment (6-mer frequency, TF over GST control)

Question: What about the binding signal (SPIC) of the same sequence?
Answer: 1.46 fold enrichment (6-mer frequency, TF over GST control)

Question: What about the binding signal (ELF4) of the same sequence?
Answer: 1.44 fold enrichment (6-mer frequency, TF over GST control)

Question: What about the binding signal (ELK4) of the same sequence?
Answer: 1.5 fold enrichment (6-mer frequency, TF over GST control)

Question: And the binding signal (ETV2)?
Answer: 1.44 fold enrichment (6-mer frequency, TF over GST control)

Question: And the binding signal (ELF3)?
Answer: 1.14 fold enrichment (6-mer frequency, TF over GST control)

Question: And the binding signal (CRX)?
Answer: 1.67 fold enrichment (6-mer frequency, TF over GST control)

Question: What about the binding signal (ETV1) of the same sequence?
Answer: 1.36 fold enrichment (6-mer frequency, TF over GST control)

Question: And the binding signal (ERF)?
Answer: 1.31 fold enrichment (6-mer frequency, TF over GST control)

Question: What about the binding signal (ETV3L) of the same sequence?
Answer: 1.4 fold enrichment (6-mer frequency, TF over GST control)

Question: What about the binding signal (ETS2) of the same sequence?
Answer: 1.37 fold enrichment (6-mer frequency, TF over GST control)

Question: What about the binding signal (SPDEF) of the same sequence?
Answer: 1.36 fold enrichment (6-mer frequency, TF over GST control)

Question: And the binding signal (ETV7)?
Answer: 1.38 fold enrichment (6-mer frequency, TF over GST control)

Question: And the binding signal (ELF5)?
Answer: 1.31 fold enrichment (6-mer frequency, TF over GST control)

Question: What about the binding signal (ETV3) of the same sequence?
Answer: 1.36 fold enrichment (6-mer frequency, TF over GST control)

Question: And the binding signal (ETV6)?
Answer: 1.29 fold enrichment (6-mer frequency, TF over GST control)
